# Reference: PubChem BioAssay (NCATS)
# Several values for one entry are separate records, joined by “and”; a condition that tells them apart may be missing. Equal values may be shown once. Records with an inconclusive call do not appear. Entries that show only a call come without a potency. Activity calls are given as the source filed them. Unless noted, the call rests on the fitted dose curve; in most records, active means well fitted curve in the direction sought with a large enough effect; inconclusive means small, poorly fitted or top-dose-only effect, or another doubt; inactive means no such curve, though single readings can be large; an effect the other way counts as inactive or inconclusive.
# How the values were obtained:
# [1] = HPAF-II 24hr Apoptosis Induction qHTS against the NCATS CANVASS Library (AID 1347356)
# In short: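 HPAF-II cells (500/well) in DMEM + 10% FBS were treated with an 11-point compound series for 24 hours at 37 degrees C. Caspase-3/7 activity was then read by Caspase-Glo DEVD luminescence after 15 min.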
# [2] = HPAF-II 18hr Apoptosis Induction qHTS against the NCATS CANVASS Library (AID 1347360); further: potency means the concentration at half of the fitted maximal effect
# In short: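 Apoptosis was scored as caspase-3/7 activity in HPAF-II pancreatic cancer cells treated 18 hours with an 11-point concentration series.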
# [3] = qHTS for ATAD5 Agonist screened against the NCATS CANVASS Library (AID 1347367);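 further: luciferase reporter driven by ATAD5 which rises upon DNA damage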
# In short: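 Step one plated reporter cells and let them acclimate 5hr. Step two pinned compounds with MMS as positive and 0.46% DMSO as negative control. After 16hr incubation, fluorescence viability then luminescence were read.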
# [4] = qHTS for Antimalaria activity screened against the NCATS CANVASS Library (AID 1347380); further: nearly all actives have a fitted effect of over 40% in size; further: potency means the concentration at half of the fitted maximal effect;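 on activity change, negative = inhibition: Plasmodium falciparum strain Dd2 asexual parasites grown in red blood cells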
# In short: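 P. falciparum Dd2-infected RBCs (2.5% hematocrit final, 0.3% parasitemia) in Albumax II RPMI were exposed to compounds in an 11-point qHTS series for 72 h at 37C under 5% O2/5% CO2, then lysed with SYBR Green.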
# [5] = tested on: Zika virus NS2B-NS3 protease (linked construct); experiment: Primary screen NINDS Rhodamine qHTS for Zika virus inhibitors (AID 1347160); further: potency means the concentration at half of the fitted maximal effect; nearly all actives have a fitted effect of over 55% in size
# In short: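 Percent inhibition, normalized to uninhibited and enzyme-free controls, is fitted to a 4-parameter Hill equation. Fluorescence change comes from a 15-min cleavage of 1.5 microM bis-peptide Rhodamine110 substrate by 25 nM linked NS2B-NS3 at room temperature.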
# [6] = Redox Reaction Profiling qHTS: Assay Interference Panel against the NCATS CANVASS Library (AID 1347401); further: potency means the concentration at half of the fitted maximal effect
# In short: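 Compounds in 11-point series incubated with 5 uM resazurin and 200 uM DTT in 50 mM HEPES pH 7.3, 50 mM NaCl. Resorufin fluorescence (Ex 525/Em 598) read before and after 15 min in the dark.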
# [7] = qHTS for activators of dead-cell proteases activity screened against the NCATS CANVASS Library (AID 1347392);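 further: luminescence from protease leaking out of membrane-damaged cells cleaving impermeant substrate; rising signal means more cytotoxicity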
# In short: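 HepG2 cells, 2000/well, attached 18 h at 37C, then exposed to compounds (11-point qHTS) for 5 h. Dead-cell protease release read as luminescence from cell-impermeant AAF-aminoluciferin substrate after 15 min at room temperature.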
# [8] = UWB1.289 Cancer Cell Toxicity qHTS against the NCATS CANVASS Library (AID 1347347); further: nearly all actives have a fitted effect of over 60% in size; further: potency means the concentration at half of the fitted maximal effect
# In short: (§1)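 In this cytotoxicity screen, 1000 cells per well rested 4 hours, then received compound (11 concentrations) for a 72-hour incubation; an ATP-dependent luminescent signal (CellTiter-Glo) was the endpoint.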
# [9] = OV-SAHO Cancer Cell Toxicity qHTS against the NCATS CANVASS Library (AID 1347348); further: nearly all actives have a fitted effect of over 55% in size; further: potency means the concentration at half of the fitted maximal effect
# In short: as §1
# [10] = Primary qHTS for small molecule stabilizers of the endoplasmic reticulum resident proteome: Secreted ER Calcium Modulated Protein (SERCaMP) assay (AID 1508630)
# In short: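 GLuc-SERCaMP-expressing SH-SY5Y cells, pretreated 16 h with compound, are challenged with thapsigargin to empty ER calcium stores; after 4 h, coelenterazine is added directly to the medium and luminescence is imaged.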
# [11] = molecular target: Glucocorticoid receptor (Homo sapiens) (UniProt P04150); experiment: GR-GFP Redistribution (AID 450;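 active means compounds whose dose series gives a full or clear partial fitted curve of increased nuclear translocation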; further: potency means the concentration at half of the fitted maximal effect); details: U2OS GR-GFP nuclear translocation, laser cytometry, 2 h
# Sequence of Glucocorticoid receptor (Homo sapiens) (P04150 whole entry, looked up, the tested form may be a part): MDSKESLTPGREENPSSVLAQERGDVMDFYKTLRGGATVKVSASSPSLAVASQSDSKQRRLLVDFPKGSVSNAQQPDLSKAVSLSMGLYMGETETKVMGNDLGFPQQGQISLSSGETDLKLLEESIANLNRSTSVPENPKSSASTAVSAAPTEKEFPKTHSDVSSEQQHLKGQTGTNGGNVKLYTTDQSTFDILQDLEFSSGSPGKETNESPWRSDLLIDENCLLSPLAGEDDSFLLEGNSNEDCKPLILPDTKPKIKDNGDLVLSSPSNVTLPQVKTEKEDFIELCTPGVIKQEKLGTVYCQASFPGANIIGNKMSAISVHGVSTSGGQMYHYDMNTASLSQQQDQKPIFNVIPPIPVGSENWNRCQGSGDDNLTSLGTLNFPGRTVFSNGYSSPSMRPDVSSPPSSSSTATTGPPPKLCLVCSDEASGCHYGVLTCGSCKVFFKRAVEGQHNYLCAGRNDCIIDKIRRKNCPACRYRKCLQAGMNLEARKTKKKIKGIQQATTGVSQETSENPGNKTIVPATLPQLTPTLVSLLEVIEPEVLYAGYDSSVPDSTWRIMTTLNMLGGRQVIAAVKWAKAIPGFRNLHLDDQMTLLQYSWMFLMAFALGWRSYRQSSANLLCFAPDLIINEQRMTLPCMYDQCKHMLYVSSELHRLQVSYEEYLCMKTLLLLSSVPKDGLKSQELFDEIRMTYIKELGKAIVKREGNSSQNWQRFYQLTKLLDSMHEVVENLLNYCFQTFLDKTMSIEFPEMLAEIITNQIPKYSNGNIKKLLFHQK
# [12] = molecular target: Mitogen-activated protein kinase 10 (Mus musculus) (UniProt Q61831); experiment: JNK3 AlphaScreen Assay (AID 530; active means well fitted curve in either direction with a large enough effect, not every such curve was filed as active;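 further: kinase came from lysate of stimulated human HepG2 cells; signal reports phosphorylation of biotinylated GST-cJun 1-79 at Ser73 with 10 µM ATP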)
# In short: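 qHTS format: compounds tested as titrations against IL-1beta/TNF-alpha-activated HepG2 lysate JNK3 with biotin-GST-cJun substrate and 10 uM ATP at room temperature. Loss of anti-phospho-cJun AlphaScreen signal indicates inhibition.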
# [13] = molecular target: DNA dC->dU-editing enzyme APOBEC-3G (Homo sapiens) (UniProt Q9HC16); experiment: qHTS for inhibitors of Vif-A3G interactions: Validation (AID 588379)
# Sequence of DNA dC->dU-editing enzyme APOBEC-3G (Homo sapiens) (Q9HC16 whole entry, looked up): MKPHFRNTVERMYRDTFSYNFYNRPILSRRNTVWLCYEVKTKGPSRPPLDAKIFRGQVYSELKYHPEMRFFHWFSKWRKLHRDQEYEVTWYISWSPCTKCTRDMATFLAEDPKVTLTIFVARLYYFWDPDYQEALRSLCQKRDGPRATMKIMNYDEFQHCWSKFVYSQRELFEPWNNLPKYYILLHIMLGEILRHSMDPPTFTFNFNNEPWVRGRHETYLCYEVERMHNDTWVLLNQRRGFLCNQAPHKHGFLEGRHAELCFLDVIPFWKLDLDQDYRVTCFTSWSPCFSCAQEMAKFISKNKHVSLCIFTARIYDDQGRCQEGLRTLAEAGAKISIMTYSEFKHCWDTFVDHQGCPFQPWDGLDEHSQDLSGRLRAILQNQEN
# In short: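 HeLa cells stably expressing Vif and A3G-eYFP, 700 cells/well, incubated overnight at 37 deg C, then exposed to compound overnight at 37 deg C. Inhibition of Vif-mediated degradation read as increased yellow fluorescence (Ex 488/Em 500-530) by laser-scanning cytometry.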
# [14] = molecular target: Glucocorticoid receptor (Homo sapiens) (UniProt P04150); experiment: GR-EFC Redistribution (AID 451; calls by dose curve; further: potency means the concentration at half of the fitted maximal effect); details: CHO-K1 GR-EFC translocation, beta-gal luminescence, 2 h
# In short: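 CHO-K1 cells expressing nuclear EA and GR-ED fragments of b-gal; compounds titrated up to 46 uM final, 2 h at 37 C. GR nuclear translocation read as complemented b-gal luminescence after 1 h RT detection.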
# [15] = qHTS Assay for Lipid Storage Modulators (AID 1519; calls by dose curve); details: Drosophila S3 cells, BODIPY lipid droplet/cell ratio, laser cytometry, cells loaded with oleic acid
# In short: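 Cells seeded at 5,000 per well were treated with compounds over a concentration series and loaded with oleic acid (400 uM, as added). Lipid droplet fluorescence (488 nm excitation, 500-530 nm channel) was read by laser-scanning cytometry and normalized to 20 uM Triacsin C.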
# [16] = measured here: cell count channel max response
# [17] = measured here: lipid channel max response
structure (smiles),measurement,setting,value
C=CC(C)(C)C(=O)[C@@H](C)[C@@H]1CC[C@](C)(C=C)O1,outcome,[1],inactive
same,Potency,[2],inactive
same,Potency,[3],inactive
same,Potency,[4],inactive
O=C1CC(c2cc(O)cc(O)c2)Oc2cc(O)ccc21 (stereo unspecified),Potency,[5],34.9 µM (active)
same,Potency,[2],inactive
same,Potency,[4],inactive
same,Potency,[6],inactive
O=c1cc(-c2ccc(O)c(O[C@@H]3O[C@H](CO)[C@@H](O)[C@H](O)[C@H]3O)c2)oc2cc(O[C@@H]3O[C@H](CO)[C@@H](O)[C@H](O)[C@H]3O)cc(O)c12,Potency,[5],27.7 µM (active)
same,Potency,[4],0.0047 µM (active)
same,Potency,[7],inactive
O=Cc1ccc2n1C[C@@]1(C[C@H](O)[C@H](O)CO1)OC2,Potency,[2],inactive
same,Potency,[3],inactive
same,Potency,[7],inactive
COc1c(O)cc2oc(-c3ccccc3)cc(=O)c2c1O,Potency,[5],44 µM (active)
same,Potency,[6],inactive
C=C(C)CC[C@H](Cc1c(O)cc(O)c2c1O[C@H](c1ccc(O)cc1O)CC2=O)C(=C)C,Potency,[5],19.6 µM (active)
same,Potency,[2],inactive
same,Potency,[3],inactive
same,Potency,[4],0.0059 µM (active)
same,Potency,[7],inactive
CN1C(=O)[C@]23SS[C@@]1(C)C(=O)N2[C@H]1Nc2ccccc2[C@]1(c1c[nH]c2ccccc12)[C@@H]3O,Potency,[8],0.747 µM (active)
same,Potency,[9],0.838 µM (active)
same,Potency,[2],0.469 µM (active)
same,Potency,[3],inactive
same,Potency,[6],24.1 µM (active)
C=C[C@@]1(C)CC[C@@H]([C@H](C)C(=O)/C=C/C(C)C)O1,Potency,[8],inactive
same,Potency,[9],inactive
same,outcome,[1],inactive
same,Potency,[2],inactive
same,Potency,[4],inactive
CC[C@H](C)[C@H](NC(=O)[C@H](C)NC(=O)[C@H](CC(N)=O)NC(=O)[C@H](CCCCN)NC(=O)[C@H](Cc1ccccc1)NC(=O)[C@H](CC(C)C)NC(=O)[C@@H](NC(=O)[C@@H](NC(=O)[C@H](CC(C)C)NC(=O)[C@@H]1CCCN1C(=O)[C@@H](NC(=O)[C@H](CCC(N)=O)NC(=O)[C@H](CO)NC(=O)[C@H](CCCCN)NC(=O)[C@H](CCC(=O)O)NC(=O)[C@H](CO)NC(=O)[C@@H](NC(=O)[C@H](CCSC)NC(=O)[C@H](Cc1ccccc1)NC(=O)CNC(=O)CNC(=O)[C@@H](N)Cc1ccc(O)cc1)[C@@H](C)O)[C@@H](C)O)C(C)C)[C@@H](C)O)C(=O)N[C@H](C(=O)N[C@@H](CCCCN)C(=O)N[C@@H](CC(N)=O)C(=O)N[C@@H](C)C(=O)N[C@@H](Cc1ccc(O)cc1)C(=O)N[C@@H](CCCCN)C(=O)N[C@@H](CCCCN)C(=O)NCC(=O)N[C@@H](CCC(=O)O)C(=O)O)[C@@H](C)CC,"activity change, negative = inhibition",[10],-16.9% [at 3.88 µM] (inactive)
O=Cc1c2[nH]c3ccccc3c2cc2[nH]c3ccccc3c12,Potency,[10],inactive
CCCCNC(=O)[C@@H]1Cc2ccccc2N1C(=O)[C@H](N)CC,Potency,[11],> 46 µM (inactive)
same,Potency,[12],inactive
same,Potency,[13],inactive
same,Potency,[10],inactive
c1ccc2[nH]c(NCCCc3cnc[nH]3)nc2c1,Potency,[10],inactive
O=C1c2ccccc2CC[C@H]1CNCCc1ccc(O)cc1,Potency,[11],> 46 µM (inactive)
same,Potency,[14],> 46 µM (inactive)
same,Potency,[13],inactive
same,Potency,[10],inactive
CCCCCCCC/C=C\C/C=C\C/C=C\CCCC(=O)NCCO,"activity change, negative = inhibition",[10],-21.6% [at 3.88 µM] (inactive)
C[C@H](N=C(NC#N)Nc1ccncc1)C(C)(C)C,Potency,[11],> 46 µM (inactive) and > 20.6 µM (inactive)
same,Potency,[14],> 46 µM (inactive) and > 20.6 µM (inactive)
same,Potency,[12],inactive
same,"activity change, negative = inhibition",[15]; at 25.7 µM (top of the series),-0.699% (inactive)
same,max response,[15]; [16],1.19%
same,max response,[15]; [17],-1.85%
same,Potency,[13],inactive
same,Potency,[10],inactive
CC1=C(\C=C/C(C)=C/C=C\C(C)=C\C(=O)O)C(C)(C)CCC1,Potency,[11],> 46 µM (inactive) and > 20.6 µM (inactive)
same,Potency,[14],> 46 µM (inactive) and > 20.6 µM (inactive)
same,Potency,[12],inactive
same,"activity change, negative = inhibition",[15]; at 25.7 µM (top of the series),0.599% (inactive) and 0.957% (inactive)
same,max response,[15]; [16],-6.58% and 5.14%
same,max response,[15]; [17],-6.6% and 8.88%
same,Potency,[13],inactive
same,Potency,[10],inactive
NCCCCCCNS(=O)(=O)c1cccc2ccccc12,Potency,[11],> 46 µM (inactive)
same,Potency,[14],> 46 µM (inactive)
same,Potency,[12],inactive
same,Potency,[13],inactive
same,Potency,[10],inactive
C[N+]1(C)CCc2cc3c(cc2[C@@H]1[C@@H]1C(=O)Oc2c1ccc1c2OCO1)OCO3,Potency,[11],> 46 µM (inactive)
same,Potency,[14],> 46 µM (inactive)
same,Potency,[12],inactive
same,Potency,[13],inactive
same,Potency,[10],inactive
OC[C@H]1OC([S-])[C@H](O)[C@@H](O)[C@H]1O.[Au+] (stereo partly specified),Potency,[10],inactive
COc1ccc2c(c1)CCC1[C@@H]2CCC2(C)[C@@H](NCCCCCCN3C(=O)C=CC3=O)CC[C@@H]12 (stereo partly specified),Potency,[11],> 46 µM (inactive)
same,Potency,[14],> 46 µM (inactive)
same,Potency,[12],inactive
same,"activity change, negative = inhibition",[15]; at 57.5 µM (top of the series),-5.78% (inactive)
same,max response,[15]; [16],16.2%
same,max response,[15]; [17],8.52%
same,Potency,[13],inactive
CC[N+](CC)(CC)CCOc1ccc(/C=C\c2ccccc2)cc1,Potency,[11],> 46 µM (inactive)
same,Potency,[14],> 46 µM (inactive)
same,Potency,[12],inactive
same,Potency,[13],inactive
same,Potency,[10],inactive
CC(=O)O[C@H](CC(=O)O)C[N+](C)(C)C,Potency,[11],> 46 µM (inactive)
same,Potency,[14],> 46 µM (inactive)
same,Potency,[12],inactive
same,"activity change, negative = inhibition",[15]; at 57.5 µM (top of the series),5.24% (inactive)
same,max response,[15]; [16],15%
same,max response,[15]; [17],18.1%
same,Potency,[13],inactive
same,Potency,[10],inactive
Nc1ncnc2c1ncn2C1O[C@H](COP(=O)(O)O)[C@@H](O)[C@H]1O (stereo partly specified),Potency,[10],inactive
C=C1CC[C@H](O)C/C1=C/C=C1\CCC[C@]2(C)C([C@H](C)CCCC(C)(C)O)CC[C@@H]12 (stereo partly specified),Potency,[10],inactive
COC(=O)C1=C(C)NC(C)=C([N+](=O)[O-])[C@H]1c1ccccc1C(F)(F)F,Potency,[11],> 46 µM (inactive)
same,Potency,[14],> 46 µM (inactive)
same,Potency,[12],inactive
same,Potency,[13],inactive
same,Potency,[10],inactive
O=C1c2ccccc2CCC1CNCCc1ccc(O)cc1 (stereo unspecified),Potency,[10],inactive
COc1ccc2c(c1)c(CC(=O)N1CCOCC1)c(C)n2C(=O)c1ccc(Cl)cc1,Potency,[14],> 46 µM (inactive)
same,Potency,[12],inactive
same,Potency,[13],inactive
same,Potency,[10],inactive
O=C(O)c1ccncc1,Potency,[10],inactive
CCOC(=O)C1CSC(Cc2ccc(OCc3ccc([N+](=O)[O-])cc3)cc2)N1 (stereo unspecified),Potency,[10],inactive
CCCCC[C@H](O)/C=C/C=C\CCCCCCCC(=O)O,Potency,[10],inactive
C/C=C1\C2C=C(C)CC1(N)c1ccc(=O)[nH]c1C2 (stereo unspecified),Potency,[10],inactive
